Bioassay records as filed in PubChem.
Shown is part of a subset that was picked to be rich in hits.
ER stress surv: ER stress cell death inhibition. CSM14.1 thapsigargin ER stress survival, ATP luminescence. relative survival (cellular ATP), % at 15 µg/mL (by protocol). actives 0.33% (n = 48,000). AID 1010;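 active means survival measured by cellular ATP above 50% at 15 µg/ml in the first screen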;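 further: cell death triggered by about 15 µM thapsigargin; ATP read 24 h after thapsigargin was added; plate controls were thapsigargin with DMSO for no effect and DMSO without thapsigargin for full effect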
Numbers without * were called inactive.

SMILES	ER stress surv
O=C(Nc1ccc(F)c([N+](=O)[O-])c1)C1CCCC1	-14
CC(OCc1ccccc1)C(NC(=O)OC(C)(C)C)C(=O)NCCc1c[nH]c2ccccc12 (centres undefined)	12
COc1ccc(S(=O)(=O)N/N=C/c2cn(Cc3ccccc3)c3ccccc23)cc1	-1
c1ccc(-c2ccc(-n3cnc4ccccc43)cc2)cc1	5
CCOC(=O)C1=C(C)N=c2s/c(=C\c3ccccc3)c(=O)n2C1c1ccc(Cl)cc1 (centres undefined)	8
COc1ccc(C(=O)N2CCN(Cc3ccccc3)CC2)c(OC)c1	-2
CCOC(=O)C1=NNC(C(=O)OCC)(C(=O)OCC)C1c1ccccc1 (centres undefined)	-1
COc1ccc(C2CC(=O)C3=C(C2)Nc2ccccc2NC3c2ccc(F)c(Br)c2)cc1 (centres undefined)	15
COc1cccc(N2C(=O)c3ccc4c5c(ccc(c35)C2=O)C(=O)N(c2cccc(OC)c2)C4=O)c1	5
Cc1sc(NC(=O)c2ccc(F)cc2)c(C(=O)O)c1C	0
O=C(c1cccc(C(=O)N2CCN(c3cccc(Cl)c3)CC2)c1)N1CCN(c2cccc(Cl)c2)CC1	99*
O=C1CC(c2ccccc2)CC2=C1C(c1c(F)cccc1Cl)Nc1ccccc1N2 (centres undefined)	105*
Cc1ccccc1CN1CCN(Cc2ccncc2)CC1	2
CCOC(=O)c1nnsc1NC(=O)Nc1ccccc1	4
O=C1CCCC2=C1C(c1cccnc1)Nc1ccc(C(=O)c3ccccc3)cc1N2 (centres undefined)	9
COc1ccc(C(C)(C)C)cc1NC(=O)C1CC(=O)N(c2ccccc2)C1 (centres undefined)	-1
COc1ccc(C(C)=O)cc1N1C(=O)C=CC1=O	-7
CCOc1ccccc1CN(CCc1ccc2c(c1)OCO2)Cc1ccncc1	103*
O=C(c1ccc(F)cc1)N1CCN(Cc2cccc(Oc3ccccc3)c2)CC1	32
Cc1ccc2c(c1)NC(c1ccc3c(c1)OCO3)C1=C(CC(c3ccccc3)CC1=O)N2 (centres undefined)	92*
CCn1c2ccccc2c2cc(CN3CCN(C(=O)c4ccc(OC)c(OC)c4)CC3)ccc21	122*
COc1ccc(C2CC(=O)C3=C(C2)Nc2ccccc2NC3c2cccc(O)c2)cc1 (centres undefined)	-4
c1ccc(Oc2cccc(CN3CCN(Cc4ccccn4)CC3)c2)cc1	-2
CCOC(=O)c1sc(NC(=O)c2ccc(Cl)c(Cl)c2)nc1C	11
CS(=O)(=O)N(Cc1ccc(Cl)cc1)c1ccc(C(=O)Nc2ccc(Cl)cc2)cc1	3
SMILES	ER stress surv
CN(C)c1ccc(/C=C(/c2ccccc2)c2nc3ccccc3[nH]2)cc1	40
COc1ccc(C2CC(C(F)(F)F)n3ncc(C(=O)Nc4ccc(F)cc4F)c3N2)cc1OC (centres undefined)	3
CCCCc1ccc(-c2csc(/C(C#N)=C/c3ccc(OC)c(OC)c3)n2)cc1	13
Cc1ccc(N(CC(=O)O)S(=O)(=O)c2ccccc2)c(C)c1	3
CCOc1cc(/C=C2/SC(=S)N(C)C2=O)ccc1OCCOc1ccccc1C	2
CCOCCOC(=O)c1ccc(NC(=O)c2ccc([N+](=O)[O-])cc2)cc1	7
COc1ccc(C2CC(=O)C3=C(C2)Nc2ccccc2NC3c2cc(OC)c(OC)cc2OC)cc1 (centres undefined)	8
O=C1/C(=C/c2cccs2)SC(=S)N1Nc1ccccc1	0
O=C1C(Cc2cccc([N+](=O)[O-])c2)S/C(=N/N=C/c2ccccc2)N1c1ccccc1 (centres undefined)	6
CCOc1cc(C2Nc3ccccc3NC3=C2C(=O)CC(c2ccc(OC)cc2)C3)ccc1OC(=O)C1CC1 (centres undefined)	2
O=C(c1cccs1)N1CCN(Cc2ccc(Cl)cc2)CC1	-4
CCOc1cc(C=C2C(=O)NC(=S)NC2=O)ccc1OCCOc1ccc(C(C)(C)C)cc1	0
COc1ccc(C2CC(=O)C3=C(C2)Nc2ccccc2NC3c2ccc(OCc3ccccc3)cc2)cc1 (centres undefined)	94*
O=C(Nc1nc2ccc(Br)cc2s1)c1ccc(S(=O)(=O)N2CCCCC2)cc1	7
COc1ccccc1OCCNC(=O)c1ccc(Oc2ccccc2)cc1	52*
COc1ccc(C2Nc3ccccc3C(=O)N2c2ccccc2)cc1CN1C(=O)c2ccccc2C1=O (centres undefined)	5
COc1ccc(C2CC(=O)C3=C(C2)Nc2ccccc2NC3c2c(Cl)cccc2Cl)cc1 (centres undefined)	2
O=C1CC(c2ccccc2)CC2=C1C(c1ccc(Cl)c([N+](=O)[O-])c1)Nc1ccccc1N2 (centres undefined)	100*
COc1ccc(C2CC(=O)C3=C(C2)Nc2ccccc2NC3c2ccc(SC)cc2)cc1OC (centres undefined)	112*
COc1c(Cl)cc(C(=O)Nc2cccc(-c3nc4ncccc4o3)c2)cc1Cl	3
CCCCCCOc1ccc(N2C(=O)CC(N3CCN(Cc4ccc5c(c4)OCO5)CC3)C2=O)cc1 (centres undefined)	17
Cc1ccnc(NC(=O)CSc2nc3ccccc3[nH]2)c1	-1
O=C(CC(c1ccccc1)c1ccccc1)N1CCN(Cc2ccccc2)CC1	9
COc1cc(/C=N/NC(=O)c2ccc([N+](=O)[O-])cc2)ccc1OC(=O)c1sc2ccccc2c1Cl	17
COc1ccc(C2CC(=O)C3=C(C2)Nc2ccccc2NC3c2ccccc2Cl)cc1 (centres undefined)	101*
SMILES	ER stress surv
O=C(c1ccc([N+](=O)[O-])cc1)N1CCN(Cc2cccc(Oc3ccccc3)c2)CC1	69*
CCOC(=O)/C(=C/C=C/N(C1CCCCC1)C1CCCCC1)C(C)=O	50*
Cc1cccc(NC(=O)C(=O)NCCCOC(C)C)c1	0
COc1ccc(C2=CC(=O)CC(c3ccccc3)C2)cc1 (centres undefined)	-1
O=C1/C(=C/C=C/c2ccccc2)SC(=S)N1c1ccc(F)cc1	-4
CC(NC(=O)CSC(=O)c1ccccc1)c1ccccc1 (centres undefined)	7
Cc1ccc(S(=O)(=O)N(CC(=O)Nc2ccc(F)cc2)Cc2ccccc2)cc1	11
Cc1ccc2c(c1)NC(c1ccc(F)cc1)C1=C(CC(c3ccccc3)CC1=O)N2 (centres undefined)	1
O=C(NC(=S)Nc1cccc(NC(=O)c2ccco2)c1)c1ccco1	4
COc1cccc(N2C(=O)CC(N3CCN(C(c4ccccc4)c4ccccc4)CC3)C2=O)c1 (centres undefined)	19
CCn1c2ccccc2c2cc(CN3CCN(C(=O)c4cccs4)CC3)ccc21	133*
CCOc1ccc(-c2cc(C(=O)Nc3ncn[nH]3)c3ccccc3n2)cc1	4
O=C(Nc1cccc2ccccc12)C1OC2OC3(CCCCC3)OC2C2OC3(CCCCC3)OC12 (centres undefined)	115*
O=C(CSc1nnc(-c2cccs2)n1-c1ccccc1)c1ccccc1	3
COc1cc(/C=C2\C(=O)NC(=O)N(c3ccc(C)cc3)C2=O)c(Br)cc1O	-1
COC(=O)c1c(NC(=O)c2ccccc2OC)sc2c1C(C(=O)OC)CC2 (centres undefined)	8
Oc1cccc(/C=N/Nc2nc3ccccc3s2)c1	4
O=C(NC1CCCCC1)ON=C(c1ccccc1)c1ccccc1	16
CCn1c2ccccc2c2cc(CN3CCN(C(=O)c4cc(OC)c(OC)c(OC)c4)CC3)ccc21	113*
CCc1ccc(C2Nc3ccccc3NC3=C2C(=O)CC(c2ccc(OC)c(OC)c2)C3)cc1 (centres undefined)	89*
CC(C)(C)c1csc(N/N=C/c2ccccn2)n1	10
CC(C)CCNC1=CC(=O)CC(c2ccccc2)C1 (centres undefined)	-1
O=C(c1ccco1)N1CCN(CCN2C(=O)c3cccc4cccc(c34)C2=O)CC1	3
CC(=O)Oc1ccc(/C=c2\sc3nc4ccccc4n3c2=O)cc1	4
COc1ccc(C2CC(=O)C3=C(C2)Nc2ccccc2NC3c2ccccc2OC)cc1 (centres undefined)	3
